From PubChem BioAssay (NCI)
About 83,000 compounds went through this panel and 20% of them were active in at least one assay; those are over-represented in the sample as a whole.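 In brief: 96-well plates, 48 h treatment, single concentration, percent growth endpoint.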 Values without a mark were called inactive. Calls of active or inactive are those of the source. How the source made its calls: active means growth percent below 10; inactive means the rest.

Columns and labels:
Experiment in all cases: NCI-60 one-dose screen, 48 h (100 = growth as untreated, 0 = no growth, -100 = all killed)
Conditions in all cases: 10 µM unless noted
[1] = system: SR leukemia
[2] = system: RPMI-8226 leukemia
[3] = system: OVCAR-8 ovarian
[4] = system: OVCAR-5 ovarian
[5] = system: OVCAR-4 ovarian
[6] = system: SK-OV-3 ovarian
[7] = system: IGROV1 ovarian
[8] = system: OVCAR-3 ovarian
[9] = system: HS 578T breast
[10] = system: NCI/ADR-RES ovarian
[11] = system: T-47D breast
[12] = system: BT-549 breast
[13] = system: MDA-MB-435 melanoma
[14] = system: SW-620 colon
[15] = system: MCF7 breast
[16] = system: HCT-116 colon
[17] = system: KM12 colon
[18] = system: MDA-MB-468 breast
[19] = system: HCC-2998 colon

SMILES | growth [1] | growth [2] | growth [3] | growth [4] | growth [5] | growth [6] | growth [7] | growth [8] | growth [9] | growth [10] | growth [11] | growth [12] | growth [13] | growth [14] | growth [15] | growth [16] | growth [17] | growth [18] | growth [19]
COc1cc(/C=C/C(=O)c2cnn(-c3cc(=O)[nH]c4ccc(Br)cc34)c2C)cc(OC)c1OC | -15.2% (active) | -23.7% (active) | 7.35% (active) | -68% (active) | 25.6% | 19.5% | -59.8% (active) | -59.1% (active) | 54.1% | -26.8% (active) | -47.3% (active) | -44.7% (active) | 0.423% (active) | -67.4% (active) | -46% (active) | -68.9% (active) | -42.6% (active) | -80.6% (active) | 
COC(=O)c1cc(C(=O)C(C)(C)C)n2c3ccccc3c3ccccc3c12 | 69.7% | 70.2% | 98.6% | 98.6% | 85.9% | 109% | 86.2% | 110% | 99.3% | 89.3% | 47.1% | 111% | 105% | 101% | 86.2% | 88.4% | 79.5% | 88.3% | 124%
CN(C)c1ccc(/C=C/c2n(Cc3ccc4ccccc4c3)c3ccccc3[n+]2Cc2ccc3ccccc3c2)cc1 | -29.3% (active) | -36.7% (active) | -31.3% (active) | -97.6% (active) | -79% (active) | -80.3% (active) | -75.9% (active) | -45.2% (active) | -46.3% (active) | -80.7% (active) | -55.3% (active) | -87.1% (active) | -94.7% (active) | -65.4% (active) | -67.3% (active) | -62.7% (active) | -29.9% (active) | -82.2% (active) | 
NC(=Nc1ccc(OCCCCCCCCn2cnnn2)cc1)c1ccccc1 | 14.6% | 29.5% |  | 23.1% | 56% | 35.3% | 24.4% |  | 22% |  | 45.6% | 18.9% |  | 22.5% | 13.4% | 15.2% | 10.5% | 20.9% | 17.1%
Cc1cc(Cl)ccc1NC(=O)Nc1ccc(-c2ccc3c(c2)NC(=O)/C3=C\c2ccc[nH]2)cc1 | 69.3% |  | 104% | 108% | 84.7% | 125% | 96.2% | 119% | 102% | 104% | 26.4% | 79.1% | 98.6% | 89.3% | 18.7% | 108% | 25.8% | -2.85% (active) | 118%
CN(CCSSCCN1CCOCC1)C(=O)Oc1cc2c(c3ccccc13)[C@H](CCl)CN2C(=O)c1cc2cc(OCCCN3CCC3)ccc2[nH]1 | -26.2% (active) | -28.5% (active) | -15.7% (active) | -36.7% (active) | -28.7% (active) | -27.7% (active) | -22.1% (active) |  | -16.8% (active) | -30.4% (active) | -41.9% (active) | -52.5% (active) | -36.5% (active) | -8.71% (active) | -60.8% (active) | -49.1% (active) | -23.5% (active) | -80% (active) | -64.7% (active)
COC(=O)c1cc(C(=O)C(F)(F)F)n2c3ccccc3c3ccccc3c12 | 60.7% | 96% | 42.7% | 83.5% | 10.8% | 82.9% | 40% |  | 41.7% | 67.7% | 64.4% | 85.9% | 96.2% | 83.9% | 80.8% | 48% | 100% | 60.8% | 108%
COc1cc(/C=C/C(=O)c2cnn(-c3cc(=O)[nH]c4ccc(C)cc34)c2C)cc(OC)c1OC | -8.63% (active) |  | 11.5% | -37.3% (active) | 39.3% | 24.7% | -1.52% (active) | -50.1% (active) | 52.5% | -11.1% (active) | 1.32% (active) | -57.2% (active) | 1.91% (active) | -57.6% (active) | -15.7% (active) | -77.3% (active) | -41.8% (active) | -77.3% (active) | -99% (active)
NNc1ncnc2sc3c(c12)CCN(Cc1ccccc1)C3 | 40.1% |  | 20% | 70.6% | 28.6% | 72.3% | 83.2% | 13.4% | 72.3% | 35.3% | 24.8% | 55% | 77.7% | 46.6% | 9.55% (active) | 42.6% | 53.8% | 13.2% | 52.1%
CCCSc1nnc(-c2c(C)nc3sccn23)o1 | 120% |  | 98.3% | 85.9% | 71.9% | 108% | 83.8% | 98.5% | 79.6% | 83.5% | 21.2% | 109% | 105% | 104% | 23% | 95.7% | 96.2% | -22.9% (active) | 105%
COc1ccc(NC(=O)CSc2nnc(-c3ccc(-c4nc5ccc(Cl)cc5[nH]4)cc3)o2)cc1 | 18.5% | 46.3% | 2.41% (active) | 59.8% | 33.8% | 55% | 59.6% |  | 24.7% | 48% | 75.9% | 4.02% (active) | 17.8% | 20.3% | 42.2% | 9.94% (active) | 29.6% | 86.2% | 109%
O=C1Nc2cc(-c3ccc(NS(=O)(=O)c4ccc([N+](=O)[O-])cc4)cc3)ccc2/C1=C/c1ccc[nH]1 | 12.9% | 13.5% | 7.53% (active) | 27.5% | 6.68% (active) | -16.9% (active) | 39.2% |  | 41.6% | 24.4% | 15.9% | -23% (active) | 1.34% (active) | 6.1% (active) | -23.6% (active) | -48.6% (active) | 27.5% | -29.6% (active) | 
CCOC(=O)/C(F)=C/C1CC1C1CCN(C(=O)OC(C)(C)C)CC1 (stereo not given) | 89.6% | 102% | 103% | 111% | 94.8% | 110% | 106% |  | 110% | 100% | 74.6% | 125% | 105% | 101% | 83.9% | 99.1% | 102% | 94.8% | 111%
O=C1Nc2ccccc2/C1=C/C(=O)c1cc2ccccc2oc1=O | 56.8% | 95.9% | 109% | 112% | 104% | 91.9% | 98.3% |  | 105% | 107% | 83.2% | 111% | 110% | 2.06% (active) | 53.3% | 66% | 95.9% | 54.4% | 140%
Cc1ccc2c(c1)nc(-c1ccccc1)n2CC(=O)N=Nc1c(O)[nH]c2ccc(Cl)cc12 | -20.7% (active) | -17% (active) | -66.9% (active) | -52.5% (active) | -71.3% (active) | -72.6% (active) | -86% (active) |  | -32.9% (active) | -73% (active) | -79.4% (active) | -72% (active) | -14.2% (active) | 0.844% (active) | -64% (active) | -82.5% (active) | -56.2% (active) | -70.2% (active) | -71.3% (active)
O=C(c1ccc(Cl)cc1)C1[C@H](c2ccccc2Cl)[C@@H](c2ccccc2)NC12C(=O)Nc1ccc(Br)cc12 (stereo not given in full) | -54.4% (active) |  | -76.9% (active) | -91.5% (active) | -33.3% (active) | -7.68% (active) | -59.8% (active) | -48.3% (active) | -36% (active) | -87% (active) | -83.4% (active) | -95.1% (active) | -93.4% (active) | -84.1% (active) | -48.7% (active) | -98.9% (active) | -51.8% (active) | -83.2% (active) | -94.2% (active)
